# Results taken from paper PMC7862700, “An all-to-all approach to the identification of sequence-specific readers for epigenetic DNA modifications on cytosine”.
# Columns and labels:
# Test in all cases: DAPPL (digital affinity profiling via proximity ligation, sequencing); 10 mM Tris-HCl pH 7.5, 50 mM NaCl, 1 mM DTT, 4% glycerol, room temperature, 30 min; GST-TFs on glutathione beads, 16-mer random dsDNA library, 0.1% formaldehyde crosslink after washing; high values mean tight binding
# FLI1 = target: T1, FLI1 (Homo sapiens, UniProt Q01543 1-452); details: protein: recombinant; tags: N-terminal GST; dsDNA, one strand shown
# T1 sequence: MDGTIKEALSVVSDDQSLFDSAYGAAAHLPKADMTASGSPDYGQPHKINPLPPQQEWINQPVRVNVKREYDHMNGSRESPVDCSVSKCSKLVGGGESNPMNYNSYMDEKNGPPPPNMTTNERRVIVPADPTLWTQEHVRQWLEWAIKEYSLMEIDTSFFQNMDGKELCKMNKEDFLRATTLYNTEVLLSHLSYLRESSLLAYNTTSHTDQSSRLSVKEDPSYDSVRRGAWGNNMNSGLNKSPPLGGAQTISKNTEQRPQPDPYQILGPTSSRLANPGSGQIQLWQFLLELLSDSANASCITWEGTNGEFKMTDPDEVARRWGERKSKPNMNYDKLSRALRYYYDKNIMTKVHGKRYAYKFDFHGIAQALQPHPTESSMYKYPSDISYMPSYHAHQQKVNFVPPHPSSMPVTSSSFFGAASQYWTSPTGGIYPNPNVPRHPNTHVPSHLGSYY
# How it was run: (§1)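 Human transcription factors fused to GST were expressed in yeast, captured on glutathione beads, given DNA barcodes and pooled with a GST-only negative control. Pools were incubated with 200 nmole of a 16-mer random double-stranded DNA library in Tris/NaCl/DTT/glycerol buffer at room temperature for 30 min. They were then washed, crosslinked with 0.1% formaldehyde, proximity-ligated (BsaI/T4 ligase, 1 h, 37 °C), PCR-amplified and sequenced on an Illumina NextSeq500. Binding signal is each 6-mer's read frequency for a factor divided by its frequency for the GST control.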
# ELK1 = target: T2, ELK1 (Homo sapiens, UniProt P19419 1-428); details: protein: recombinant; tags: N-terminal GST; dsDNA, one strand shown
# T2 sequence: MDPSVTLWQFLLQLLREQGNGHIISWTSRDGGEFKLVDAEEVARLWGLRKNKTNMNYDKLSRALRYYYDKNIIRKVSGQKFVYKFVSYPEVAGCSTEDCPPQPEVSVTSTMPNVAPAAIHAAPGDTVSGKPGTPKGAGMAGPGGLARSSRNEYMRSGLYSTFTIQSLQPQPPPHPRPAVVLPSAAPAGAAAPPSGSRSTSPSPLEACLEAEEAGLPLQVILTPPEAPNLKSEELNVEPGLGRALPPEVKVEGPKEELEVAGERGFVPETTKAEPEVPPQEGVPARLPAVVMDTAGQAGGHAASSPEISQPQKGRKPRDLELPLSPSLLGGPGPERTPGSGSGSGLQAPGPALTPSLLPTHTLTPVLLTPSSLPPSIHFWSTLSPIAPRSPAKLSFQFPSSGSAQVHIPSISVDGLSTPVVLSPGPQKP
# How it was run: as §1
# GABPA = target: T3, GABPA (Homo sapiens, UniProt Q06546 1-454); details: protein: recombinant; tags: N-terminal GST; dsDNA, one strand shown
# T3 sequence: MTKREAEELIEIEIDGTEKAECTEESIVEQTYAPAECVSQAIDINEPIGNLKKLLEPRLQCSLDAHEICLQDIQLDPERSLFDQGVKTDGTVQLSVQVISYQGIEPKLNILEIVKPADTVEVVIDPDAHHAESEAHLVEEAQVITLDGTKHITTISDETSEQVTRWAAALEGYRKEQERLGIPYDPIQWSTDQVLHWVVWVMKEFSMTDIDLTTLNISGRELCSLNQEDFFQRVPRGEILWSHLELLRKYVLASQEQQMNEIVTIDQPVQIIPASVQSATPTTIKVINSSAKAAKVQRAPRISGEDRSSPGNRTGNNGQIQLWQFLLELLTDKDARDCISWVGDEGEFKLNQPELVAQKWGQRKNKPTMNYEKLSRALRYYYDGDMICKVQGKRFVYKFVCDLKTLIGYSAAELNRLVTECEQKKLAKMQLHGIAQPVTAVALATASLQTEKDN
# How it was run: as §1
# ERG = target: T4, ERG (Homo sapiens, UniProt P11308 1-479); details: protein: recombinant; tags: N-terminal GST; dsDNA, one strand shown
# T4 sequence: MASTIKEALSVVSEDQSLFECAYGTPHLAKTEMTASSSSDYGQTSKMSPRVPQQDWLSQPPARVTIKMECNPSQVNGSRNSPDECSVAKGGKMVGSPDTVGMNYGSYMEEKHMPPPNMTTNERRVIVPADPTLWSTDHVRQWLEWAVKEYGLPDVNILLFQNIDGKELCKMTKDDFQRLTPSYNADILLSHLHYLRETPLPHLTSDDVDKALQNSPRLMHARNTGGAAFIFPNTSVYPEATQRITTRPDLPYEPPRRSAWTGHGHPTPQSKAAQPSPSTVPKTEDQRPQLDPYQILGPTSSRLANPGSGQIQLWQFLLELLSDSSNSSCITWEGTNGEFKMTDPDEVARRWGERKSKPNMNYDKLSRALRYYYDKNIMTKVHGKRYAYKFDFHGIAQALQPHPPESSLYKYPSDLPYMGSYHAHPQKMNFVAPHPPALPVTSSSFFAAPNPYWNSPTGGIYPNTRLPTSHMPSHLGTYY
# How it was run: as §1
# ELF1 = ELF1 (Homo sapiens, UniProt P32519 1-619); details: protein: recombinant; tags: N-terminal GST; dsDNA, one strand shown
# Sequence of ELF1 (P32519 whole entry): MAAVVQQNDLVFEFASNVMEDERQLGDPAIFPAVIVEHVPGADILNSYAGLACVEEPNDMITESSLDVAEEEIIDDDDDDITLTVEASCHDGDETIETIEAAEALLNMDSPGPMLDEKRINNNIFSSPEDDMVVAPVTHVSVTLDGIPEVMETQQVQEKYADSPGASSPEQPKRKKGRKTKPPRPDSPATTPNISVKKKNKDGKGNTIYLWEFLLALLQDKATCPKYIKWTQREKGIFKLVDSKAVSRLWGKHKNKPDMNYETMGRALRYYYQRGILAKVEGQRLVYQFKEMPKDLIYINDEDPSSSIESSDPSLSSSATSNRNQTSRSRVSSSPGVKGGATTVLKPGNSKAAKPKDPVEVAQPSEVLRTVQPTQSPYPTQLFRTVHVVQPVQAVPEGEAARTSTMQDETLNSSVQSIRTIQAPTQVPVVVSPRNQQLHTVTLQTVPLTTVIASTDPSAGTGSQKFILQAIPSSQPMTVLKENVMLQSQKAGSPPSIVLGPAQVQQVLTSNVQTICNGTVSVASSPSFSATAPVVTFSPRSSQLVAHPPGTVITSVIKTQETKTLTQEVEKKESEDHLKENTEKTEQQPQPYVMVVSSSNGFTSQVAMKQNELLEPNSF
# How it was run: as §1
# EHF = target: T5, EHF (Homo sapiens, UniProt Q9NZC4 1-300); details: protein: recombinant; tags: N-terminal GST; dsDNA, one strand shown
# T5 sequence: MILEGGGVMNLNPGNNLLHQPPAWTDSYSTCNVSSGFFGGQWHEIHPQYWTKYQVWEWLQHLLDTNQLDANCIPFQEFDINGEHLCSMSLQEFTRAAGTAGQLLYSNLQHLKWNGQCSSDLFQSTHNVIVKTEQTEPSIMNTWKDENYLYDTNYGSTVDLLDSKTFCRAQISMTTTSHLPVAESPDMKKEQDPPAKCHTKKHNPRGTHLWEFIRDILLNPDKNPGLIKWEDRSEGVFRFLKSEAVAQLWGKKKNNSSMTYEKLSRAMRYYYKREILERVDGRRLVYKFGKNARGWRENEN
# How it was run: as §1
# SPI1 = SPI1 (Homo sapiens, UniProt P17947 1-270); details: protein: recombinant; tags: N-terminal GST; dsDNA, one strand shown
# How it was run: as §1
# SPIB = SPIB (Homo sapiens, UniProt Q01892 1-262); details: protein: recombinant; tags: N-terminal GST; dsDNA, one strand shown
# Sequence of SPIB (Q01892 whole entry): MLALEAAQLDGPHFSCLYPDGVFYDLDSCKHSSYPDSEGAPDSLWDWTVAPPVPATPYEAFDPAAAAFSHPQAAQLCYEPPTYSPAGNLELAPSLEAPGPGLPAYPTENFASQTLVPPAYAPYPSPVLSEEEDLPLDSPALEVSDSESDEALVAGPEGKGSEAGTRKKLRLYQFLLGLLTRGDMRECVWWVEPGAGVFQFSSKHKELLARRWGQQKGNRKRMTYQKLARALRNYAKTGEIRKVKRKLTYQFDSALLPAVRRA
# How it was run: as §1
# ELK3 = target: T6, ELK3 (Homo sapiens, UniProt P41970 1-407); details: protein: recombinant; tags: N-terminal GST; dsDNA, one strand shown
# T6 sequence: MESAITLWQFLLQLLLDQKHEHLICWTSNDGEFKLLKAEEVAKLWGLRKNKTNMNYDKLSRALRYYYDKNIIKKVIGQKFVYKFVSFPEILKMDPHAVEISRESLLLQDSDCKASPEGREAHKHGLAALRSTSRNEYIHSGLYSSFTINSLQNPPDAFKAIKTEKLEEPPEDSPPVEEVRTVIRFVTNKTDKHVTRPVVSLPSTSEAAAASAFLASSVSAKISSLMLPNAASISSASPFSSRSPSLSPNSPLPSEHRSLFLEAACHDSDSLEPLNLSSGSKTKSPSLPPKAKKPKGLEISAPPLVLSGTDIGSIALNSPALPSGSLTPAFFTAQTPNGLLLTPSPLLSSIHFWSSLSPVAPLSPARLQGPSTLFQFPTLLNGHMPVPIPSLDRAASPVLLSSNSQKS
# How it was run: as §1
# FEV = target: T7, FEV (Homo sapiens, UniProt Q99581 1-238); details: protein: recombinant; tags: N-terminal GST; dsDNA, one strand shown
# T7 sequence: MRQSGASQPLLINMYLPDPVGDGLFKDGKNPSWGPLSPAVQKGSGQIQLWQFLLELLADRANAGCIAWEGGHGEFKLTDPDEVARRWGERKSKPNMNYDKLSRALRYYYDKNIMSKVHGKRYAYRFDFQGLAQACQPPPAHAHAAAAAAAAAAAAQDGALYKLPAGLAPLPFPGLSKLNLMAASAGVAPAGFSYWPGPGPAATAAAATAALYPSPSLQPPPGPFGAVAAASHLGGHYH
# How it was run: as §1
# ETV5 = ETV5 (Homo sapiens, UniProt P41161 1-510); details: protein: recombinant; tags: N-terminal GST; dsDNA, one strand shown
# Sequence of ETV5 (P41161 whole entry): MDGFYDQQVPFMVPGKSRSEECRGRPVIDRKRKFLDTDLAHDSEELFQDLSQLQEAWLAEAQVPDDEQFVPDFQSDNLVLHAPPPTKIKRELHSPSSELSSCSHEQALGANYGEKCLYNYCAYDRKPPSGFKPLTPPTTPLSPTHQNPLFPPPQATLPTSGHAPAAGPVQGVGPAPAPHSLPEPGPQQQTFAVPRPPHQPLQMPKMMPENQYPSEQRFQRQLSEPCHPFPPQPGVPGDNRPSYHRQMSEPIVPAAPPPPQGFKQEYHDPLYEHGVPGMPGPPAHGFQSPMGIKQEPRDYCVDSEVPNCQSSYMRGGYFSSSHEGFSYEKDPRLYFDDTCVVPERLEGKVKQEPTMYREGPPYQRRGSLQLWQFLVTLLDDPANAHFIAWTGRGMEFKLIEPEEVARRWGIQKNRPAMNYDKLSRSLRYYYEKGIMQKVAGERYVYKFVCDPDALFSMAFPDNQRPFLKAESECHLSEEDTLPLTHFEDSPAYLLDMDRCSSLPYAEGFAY
# How it was run: as §1
# HSF1 = HSF1 (Homo sapiens, UniProt Q00613 1-529); details: protein: recombinant; tags: N-terminal GST; chain copies: 3; dsDNA, one strand shown
# Sequence of HSF1 (Q00613 whole entry): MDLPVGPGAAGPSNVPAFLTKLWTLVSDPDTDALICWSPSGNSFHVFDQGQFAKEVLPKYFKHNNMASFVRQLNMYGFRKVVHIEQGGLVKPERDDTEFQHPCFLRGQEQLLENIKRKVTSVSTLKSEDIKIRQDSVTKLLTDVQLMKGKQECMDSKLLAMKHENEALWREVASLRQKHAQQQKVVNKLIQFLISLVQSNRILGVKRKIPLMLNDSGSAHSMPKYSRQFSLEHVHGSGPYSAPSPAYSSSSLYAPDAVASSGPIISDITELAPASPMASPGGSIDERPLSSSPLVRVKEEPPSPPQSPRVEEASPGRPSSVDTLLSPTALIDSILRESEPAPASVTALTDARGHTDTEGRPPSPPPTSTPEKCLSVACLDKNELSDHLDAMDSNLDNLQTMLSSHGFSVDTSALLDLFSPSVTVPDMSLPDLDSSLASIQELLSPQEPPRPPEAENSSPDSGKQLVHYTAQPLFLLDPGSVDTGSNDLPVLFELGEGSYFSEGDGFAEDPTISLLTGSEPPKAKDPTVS
# How it was run: as §1
# SPIC = target: T8, SPIC (Homo sapiens, UniProt Q8N5J4 1-248); details: protein: recombinant; tags: N-terminal GST; dsDNA, one strand shown
# T8 sequence: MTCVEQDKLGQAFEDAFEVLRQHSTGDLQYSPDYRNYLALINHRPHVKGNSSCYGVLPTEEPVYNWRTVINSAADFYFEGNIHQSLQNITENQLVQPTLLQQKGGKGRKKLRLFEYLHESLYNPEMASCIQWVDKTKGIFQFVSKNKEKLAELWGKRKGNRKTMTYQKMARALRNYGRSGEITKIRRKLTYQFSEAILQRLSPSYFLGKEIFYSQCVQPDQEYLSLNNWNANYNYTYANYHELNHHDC
# How it was run: as §1
# ELF4 = ELF4 (Homo sapiens, UniProt Q99607 1-663); details: protein: recombinant; tags: N-terminal GST; dsDNA, one strand shown
# Sequence of ELF4 (Q99607 whole entry): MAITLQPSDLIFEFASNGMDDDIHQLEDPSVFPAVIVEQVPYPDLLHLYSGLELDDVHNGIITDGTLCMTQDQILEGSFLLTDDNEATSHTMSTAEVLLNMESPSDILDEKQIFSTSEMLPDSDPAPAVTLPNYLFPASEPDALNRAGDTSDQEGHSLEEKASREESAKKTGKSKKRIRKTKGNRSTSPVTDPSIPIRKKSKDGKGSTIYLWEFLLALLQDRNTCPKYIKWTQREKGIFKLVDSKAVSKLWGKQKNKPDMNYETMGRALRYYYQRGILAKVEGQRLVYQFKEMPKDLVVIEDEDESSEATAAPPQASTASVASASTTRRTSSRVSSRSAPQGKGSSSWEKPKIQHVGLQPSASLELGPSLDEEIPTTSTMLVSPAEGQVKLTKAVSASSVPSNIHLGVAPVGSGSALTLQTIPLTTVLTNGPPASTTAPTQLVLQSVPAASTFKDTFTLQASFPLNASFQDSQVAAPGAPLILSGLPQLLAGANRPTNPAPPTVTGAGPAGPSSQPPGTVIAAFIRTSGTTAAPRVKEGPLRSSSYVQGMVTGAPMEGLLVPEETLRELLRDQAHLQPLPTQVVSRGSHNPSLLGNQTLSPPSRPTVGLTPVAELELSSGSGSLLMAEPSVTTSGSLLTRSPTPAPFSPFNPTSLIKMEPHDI
# How it was run: as §1
# ELK4 = target: T9, ELK4 (Homo sapiens, UniProt P28324-2 1-405); details: protein: recombinant; tags: N-terminal GST; dsDNA, one strand shown
# T9 sequence: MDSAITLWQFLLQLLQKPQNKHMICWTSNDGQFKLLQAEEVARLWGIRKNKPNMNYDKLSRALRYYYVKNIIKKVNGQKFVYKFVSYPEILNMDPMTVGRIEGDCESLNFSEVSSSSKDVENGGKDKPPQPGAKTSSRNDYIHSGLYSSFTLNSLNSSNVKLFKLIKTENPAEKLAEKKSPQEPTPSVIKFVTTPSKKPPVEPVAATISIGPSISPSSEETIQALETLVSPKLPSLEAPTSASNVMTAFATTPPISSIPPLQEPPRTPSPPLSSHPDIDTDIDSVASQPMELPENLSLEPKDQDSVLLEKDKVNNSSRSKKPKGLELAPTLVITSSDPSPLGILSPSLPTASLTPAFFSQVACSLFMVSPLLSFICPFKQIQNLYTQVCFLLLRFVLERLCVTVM
# How it was run: as §1
# ETV2 = target: T10, ETV2 (Homo sapiens, UniProt O00321 1-342); details: protein: recombinant; tags: N-terminal GST; dsDNA, one strand shown
# T10 sequence: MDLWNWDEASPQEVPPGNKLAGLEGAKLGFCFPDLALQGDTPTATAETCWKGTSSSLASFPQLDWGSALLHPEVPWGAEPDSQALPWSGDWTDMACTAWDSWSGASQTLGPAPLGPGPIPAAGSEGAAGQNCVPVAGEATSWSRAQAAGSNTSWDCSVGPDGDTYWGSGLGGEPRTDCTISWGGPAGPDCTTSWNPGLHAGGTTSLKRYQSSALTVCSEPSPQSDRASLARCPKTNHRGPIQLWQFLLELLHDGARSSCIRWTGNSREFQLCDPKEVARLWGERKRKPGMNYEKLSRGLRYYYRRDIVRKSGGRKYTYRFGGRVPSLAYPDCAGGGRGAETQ
# How it was run: as §1
# ELF3 = target: T11, ELF3 (Homo sapiens, UniProt P78545 1-371); details: protein: recombinant; tags: N-terminal GST; dsDNA, one strand shown
# T11 sequence: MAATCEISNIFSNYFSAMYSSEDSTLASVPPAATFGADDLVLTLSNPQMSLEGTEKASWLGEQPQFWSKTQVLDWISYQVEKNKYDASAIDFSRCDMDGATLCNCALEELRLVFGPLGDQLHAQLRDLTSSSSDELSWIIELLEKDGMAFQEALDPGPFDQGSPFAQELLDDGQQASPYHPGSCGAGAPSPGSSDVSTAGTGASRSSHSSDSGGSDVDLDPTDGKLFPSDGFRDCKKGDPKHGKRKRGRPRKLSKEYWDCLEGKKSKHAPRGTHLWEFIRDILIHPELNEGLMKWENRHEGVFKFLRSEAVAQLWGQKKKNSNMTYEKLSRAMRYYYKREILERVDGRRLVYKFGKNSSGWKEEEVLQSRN
# How it was run: as §1
# CRX = CRX (Homo sapiens, UniProt O43186 1-299); details: protein: recombinant; tags: N-terminal GST; dsDNA, one strand shown
# Sequence of CRX (O43186 whole entry): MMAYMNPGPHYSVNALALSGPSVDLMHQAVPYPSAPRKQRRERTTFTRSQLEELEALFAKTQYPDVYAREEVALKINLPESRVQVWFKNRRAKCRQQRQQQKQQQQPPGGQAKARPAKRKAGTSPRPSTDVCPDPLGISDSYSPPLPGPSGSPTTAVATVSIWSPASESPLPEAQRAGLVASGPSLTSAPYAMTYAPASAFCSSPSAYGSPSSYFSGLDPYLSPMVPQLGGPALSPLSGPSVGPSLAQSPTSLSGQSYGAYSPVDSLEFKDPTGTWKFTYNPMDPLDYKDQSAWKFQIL
# How it was run: as §1
# ETV1 = ETV1 (Homo sapiens, UniProt P50549 1-477); details: protein: recombinant; tags: N-terminal GST; dsDNA, one strand shown
# Sequence of ETV1 (P50549 whole entry): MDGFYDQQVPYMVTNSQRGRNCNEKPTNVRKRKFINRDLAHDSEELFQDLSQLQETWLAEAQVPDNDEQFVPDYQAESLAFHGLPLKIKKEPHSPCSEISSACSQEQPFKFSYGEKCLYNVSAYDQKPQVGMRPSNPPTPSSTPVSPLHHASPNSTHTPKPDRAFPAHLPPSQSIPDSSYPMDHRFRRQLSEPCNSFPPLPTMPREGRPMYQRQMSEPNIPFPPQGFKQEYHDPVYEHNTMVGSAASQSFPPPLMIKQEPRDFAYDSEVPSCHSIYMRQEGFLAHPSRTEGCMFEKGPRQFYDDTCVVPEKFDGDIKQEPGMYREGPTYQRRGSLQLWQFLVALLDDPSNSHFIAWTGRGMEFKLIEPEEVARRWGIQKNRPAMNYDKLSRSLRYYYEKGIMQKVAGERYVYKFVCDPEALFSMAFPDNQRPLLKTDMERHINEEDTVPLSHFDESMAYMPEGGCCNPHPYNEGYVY
# How it was run: as §1
sequence,measurement,setting,value
TTTCAC,binding signal,FLI1,"1.39 fold enrichment (6-mer frequency, TF over GST control)"
same,binding signal,ELK1,"1.34 fold enrichment (6-mer frequency, TF over GST control)"
same,binding signal,GABPA,"1.37 fold enrichment (6-mer frequency, TF over GST control)"
same,binding signal,ERG,"1.33 fold enrichment (6-mer frequency, TF over GST control)"
same,binding signal,ELF1,"1.43 fold enrichment (6-mer frequency, TF over GST control)"
same,binding signal,EHF,"1.3 fold enrichment (6-mer frequency, TF over GST control)"
same,binding signal,SPI1,"1.34 fold enrichment (6-mer frequency, TF over GST control)"
same,binding signal,SPIB,"1.27 fold enrichment (6-mer frequency, TF over GST control)"
same,binding signal,ELK3,"1.39 fold enrichment (6-mer frequency, TF over GST control)"
same,binding signal,FEV,"1.37 fold enrichment (6-mer frequency, TF over GST control)"
same,binding signal,ETV5,"1.37 fold enrichment (6-mer frequency, TF over GST control)"
same,binding signal,HSF1,"1.23 fold enrichment (6-mer frequency, TF over GST control)"
same,binding signal,SPIC,"1.17 fold enrichment (6-mer frequency, TF over GST control)"
same,binding signal,ELF4,"1.43 fold enrichment (6-mer frequency, TF over GST control)"
same,binding signal,ELK4,"1.52 fold enrichment (6-mer frequency, TF over GST control)"
same,binding signal,ETV2,"1.35 fold enrichment (6-mer frequency, TF over GST control)"
same,binding signal,ELF3,"1.26 fold enrichment (6-mer frequency, TF over GST control)"
same,binding signal,CRX,"1.14 fold enrichment (6-mer frequency, TF over GST control)"
same,binding signal,ETV1,"1.42 fold enrichment (6-mer frequency, TF over GST control)"
